Source: the supplement of paper PMC12808144
Unmarked numbers belong to inactive results.

Legend:
Mel-DCC-11 = assay: cell viability relative to DMSO control (fraction of DMSO control); higher = less cytotoxic, active = 0.5 or less; conditions: 1 µM; 120 h
Outline: (§1)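 Three cell types were screened against 315 approved anti-cancer drugs from TargetMol, acoustically pre-spotted in 384-well plates at 1 µM in duplicate over 120 h: NHEM-hTERT immortalized melanocytes (2500/well), patient-derived Mel-DCC-11 and its resistant subline Mel-DCC-11-R (both 1500/well), all in 40 µl per well. The subline was tested alone and with 8 µM of its selecting drug. Viability, measured by luminescence, was normalised to vehicle controls and averaged across duplicates, with ATPlite 1step as the readout.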

NHEM-hTERT = assay: as above; conditions: 1 µM; 120 h
Outline: as §1

Mel-DCC-11-R = assay: cell viability relative to DMSO control (fraction of DMSO control); higher = less cytotoxic, active = 0.8 or less; conditions: 1 µM, 120 h
Outline: as §1

| Compound | cell viability (Mel-DCC-11) | cell viability (NHEM-hTERT) | cell viability (Mel-DCC-11-R; vemurafenib co-treatment 0 µM) | cell viability (Mel-DCC-11-R; vemurafenib co-treatment 8 µM) |
| --- | --- | --- | --- | --- |
| COC(=O)c1ccc2c(c1)NC(=O)/C2=C(\Nc1ccc(N(C)C(=O)CN2CCN(C)CC2)cc1)c1ccccc1 [Nintedanib] | 0.982 | 0.909 | – | – |
| O=c1cc[nH]c(=O)[nH]1 [Uracil] | 0.996 | 1.1 | – | – |
| O=c1cc(-c2ccc(O)cc2)oc2cc(O)cc(O)c12 [Apigenin] | 1.07 | 1.09 | – | – |
| CC(=O)c1c(C)c2cnc(Nc3ccc(N4CCNCC4)cn3)nc2n(C2CCCC2)c1=O [Palbociclib] | 0.763 | 0.993 | – | – |
| CCc1ccc(CCOc2ccc(CC3SC(=O)NC3=O)cc2)nc1.Cl (centres undefined) [Pioglitazone hydrochloride] | 0.8 | 1.09 | – | – |
| CCN(CC)C(=S)SSC(=S)N(CC)CC [Disulfiram] | 0.0336 (active) | 1.05 | – | – |
| C[C@]12CC[C@@H]3c4ccc(O)cc4C[C@@H](CCCCCCCCCS(=O)CCCC(F)(F)C(F)(F)F)[C@H]3[C@@H]1CC[C@@H]2O (some centres undefined) [Fulvestrant] | 1.05 | 0.817 | – | – |
| O=C(Nc1c(Cl)cncc1Cl)c1ccc(OC(F)F)c(OCC2CC2)c1 [Roflumilast] | 1.34 | 0.841 | – | – |
| N.N.O=C([O-])C[O-].[Pt+2] [Nedaplatin] | 1.19 | 1.08 | – | – |
| CCCCCOC(=O)Nc1nc(=O)n([C@@H]2O[C@H](C)[C@@H](O)[C@H]2O)cc1F [Capecitabine] | 1.18 | 1.14 | – | – |
| Cn1cnc2c(F)c(Nc3ccc(Br)cc3F)c(C(=O)NOCCO)cc21 [Binimetinib] | 0.195 (active) | 0.934 | – | – |
| CNC(=O)c1cc(Oc2ccc(NC(=O)Nc3ccc(Cl)c(C(F)(F)F)c3)cc2)ccn1.Cc1ccc(S(=O)(=O)O)cc1 [Sorafenib tosylate] | 1.35 | 0.904 | – | – |
| COc1cc2c(Oc3ccc4[nH]c(C)cc4c3F)ncnc2cc1OCCCN1CCCC1 [Cediranib] | 0.87 | 0.891 | – | – |
| CN(C)C/C=C/C(=O)Nc1cc2c(Nc3ccc(F)c(Cl)c3)ncnc2cc1O[C@H]1CCOC1 [Afatinib] | 0.77 | 1.01 | – | – |
| Cl.N=C1CCCN1Cc1[nH]c(=O)[nH]c(=O)c1Cl [Tipiracil hydrochloride] | 0.924 | 0.914 | – | – |
| CC(C)C[C@H](NC(=O)CNC(=O)c1cc(Cl)ccc1Cl)B(O)O [Ixazomib] | 0.0361 (active) | 0.0856 (active) | – | – |
| O=C(CCCCCCC(=O)Nc1ccccc1)NO [Vorinostat] | 1.05 | 0.871 | – | – |
| CC/C(=C(\c1ccccc1)c1ccc(OCCN(C)C)cc1)c1ccccc1.O=C(O)CC(O)(CC(=O)O)C(=O)O [Tamoxifen Z-isomer citrate] | 1.26 | 0.977 | – | – |
| Nc1nc(=S)c2[nH]cnc2[nH]1 [Thioguanine] | 0.703 | 1.06 | – | – |
| O=c1[nH]c(=O)n([C@H]2C[C@H](O)[C@@H](CO)O2)cc1/C=C/Br [Brivudine] | 0.776 | 1.08 | – | – |
| Cc1nc(Nc2ncc(C(=O)Nc3c(C)cccc3Cl)s2)cc(N2CCN(CCO)CC2)n1 [Dasatinib] | 1.25 | 0.513 | – | – |
| CCc1c2c(nc3ccc(OC(=O)N4CCC(N5CCCCC5)CC4)cc13)-c1cc3c(c(=O)n1C2)COC(=O)[C@]3(O)CC.Cl.O.O.O [Irinotecan hydrochloride trihydrate] | 1.11 | 0.875 | – | – |
| CCNC(=O)[C@@H]1CCCN1C(=O)[C@H](CCCN=C(N)N)NC(=O)[C@H](CC(C)C)NC(=O)[C@@H](CC(C)C)NC(=O)[C@H](Cc1ccc(O)cc1)NC(=O)[C@H](CO)NC(=O)[C@H](Cc1c[nH]c2ccccc12)NC(=O)[C@H](Cc1cnc[nH]1)NC(=O)[C@@H]1CCC(=O)N1 [Leuprorelin Acetate] | 0.683 | 0.879 | – | – |
| CCN(CC)CCOc1ccc2c(c1)C(=O)c1cc(OCCN(CC)CC)ccc1-2.Cl.Cl [Tilorone dihydrochloride] | 1.06 | 1.15 | – | – |
| C.CCN(CC)CCCC(C)Nc1ccnc2cc(Cl)ccc12.O=P(O)(O)O.O=P(O)(O)O (centres undefined) [Chloroquine diphosphate] | 1.06 | 1.27 | – | – |

| Compound | cell viability (Mel-DCC-11) | cell viability (NHEM-hTERT) | cell viability (Mel-DCC-11-R; vemurafenib co-treatment 0 µM) | cell viability (Mel-DCC-11-R; vemurafenib co-treatment 8 µM) |
| --- | --- | --- | --- | --- |
| O=c1c(-c2ccc(O)cc2)coc2cc(O)cc(O)c12 [Genistein] | 1.04 | 1.1 | – | – |
| C=CC(=O)N1CCC[C@@H](n2nc(-c3ccc(Oc4ccccc4)cc3)c3c(N)ncnc32)C1 [Ibrutinib] | 0.492 (active) | 1.05 | – | – |
| CNC(=O)c1cc(Oc2ccc(NC(=O)Nc3ccc(Cl)c(C(F)(F)F)c3)c(F)c2)ccn1 [Regorafenib] | 0.78 | 0.792 | – | – |
| CCc1cnn2c(NCc3ccc[n+]([O-])c3)cc(N3CCCC[C@H]3CCO)nc12 [Dinaciclib] | 0.0557 (active) | 0.212 (active) | – | – |
| Cl.N=c1ccn2c(n1)O[C@H]1[C@H](O)[C@@H](CO)O[C@H]12 [Cyclocytidine hydrochloride] | 0.737 | 0.845 | – | – |
| CC[C@]1(O)C[C@@H]2C[N@@](CCc3c([nH]c4ccccc34)[C@@](C(=O)OC)(c3cc4c(cc3OC)N(C)[C@H]3[C@@](O)(C(=O)OC)[C@H](OC(C)=O)[C@]5(CC)C=CCN6CC[C@]43[C@@H]65)C2)C1.O=S(=O)(O)O [Vinblastine sulfate] | 0.428 (active) | 0.567 | – | – |
| NC(=O)NO [Hydroxyurea] | 0.899 | 1.1 | – | – |
| COc1cc2nccc(Oc3ccc(NC(=O)C4(C(=O)Nc5ccc(F)cc5)CC4)cc3)c2cc1OC [Cabozantinib] | 0.999 | 0.739 | – | – |
| Cc1c(C(=O)Nc2ccc(N3C[C@@H](C)O[C@@H](C)C3)nc2)cccc1-c1ccc(OC(F)(F)F)cc1 [Sonidegib] | 1.17 | 1.04 | – | – |
| CCN(CC)CCNC(=O)c1c(C)[nH]c(/C=C2\C(=O)Nc3ccc(F)cc32)c1C [Sunitinib] | 0.532 | 0.591 | – | – |
| CC(C)C[C@H](NC(=O)[C@H](Cc1ccccc1)NC(=O)c1cnccn1)B(O)O [Bortezomib] | 0.0258 (active) | 0.0282 (active) | – | – |
| CCOc1cc2ncc(C#N)c(Nc3ccc(OCc4ccccn4)c(Cl)c3)c2cc1NC(=O)/C=C/CN(C)C [Neratinib] | 1.03 | 0.732 | 1.31 | 0.643 (active) |
| O=c1[nH]c(=O)n([C@H]2C[C@H](O)[C@@H](CO)O2)cc1C(F)(F)F [Trifluridine] | 1.7 | 1.12 | 1.24 | 1.06 |
| CCS(=O)(=O)N1CC(CC#N)(n2cc(-c3ncnc4[nH]ccc34)cn2)C1 [Baricitinib] | 1.14 | 1.07 | 1 | 1.22 |
| CCOC(N)=O [Urethane] | 0.892 | 1.09 | 0.987 | 1 |
| CC(COc1ccccc1)N(CCCl)Cc1ccccc1.Cl (centres undefined) [Phenoxybenzamine hydrochloride] | 1.18 | 1.13 | 1 | 1.15 |
| CC(C)(C)c1nc(-c2cccc(NS(=O)(=O)c3c(F)cccc3F)c2F)c(-c2ccnc(N)n2)s1 [Dabrafenib] | 0.332 (active) | 0.976 | 1.03 | 0.894 |
| CN(C)C(=N)N=C(N)N.Cl [Metformin hydrochloride] | 1.03 | 1.07 | 0.843 | 1.08 |
| NCCNc1ccc(NCCN)c2c1C(=O)c1ccncc1C2=O.O=C(O)/C=C\C(=O)O.O=C(O)/C=C\C(=O)O [Pixantrone dimaleate] | 1.42 | 0.889 | 1.62 | 0.868 |
| C[C@@H]1O[C@@H](OC[C@H]2O[C@@H](Oc3c(-c4ccc(O)c(O)c4)oc4cc(O)cc(O)c4c3=O)[C@H](O)[C@@H](O)[C@@H]2O)[C@H](O)[C@H](O)[C@H]1O [Rutin] | 0.977 | 1.09 | 1.01 | 0.929 |
| CC(C)C(=O)Nc1ccc([N+](=O)[O-])c(C(F)(F)F)c1 [Flutamide] | 1.26 | 1.25 | 1.1 | 1.21 |
| NC(=O)N1CCC(CC(=O)N2CCC([C@H]3c4ncc(Br)cc4CCc4cc(Cl)cc(Br)c43)CC2)CC1 [Lonafarnib] | 0.726 | 0.9 | 0.926 | 0.889 |
| C[C@H]1O[C@@H](n2cc(F)c(=O)[nH]c2=O)[C@H](O)[C@@H]1O [Doxifluridine] | 1.31 | 0.863 | 1.08 | 1.21 |
| Nc1ccn([C@@H]2O[C@H](CO)[C@@H](O)[C@@H]2O)c(=O)n1 [Cytarabine] | 0.87 | 0.886 | 0.654 (active) | 0.936 |
